Assay results from PubChem BioAssay (Tox21).
Results filed as inconclusive are left out. The source made the active and inactive calls. Unless noted, calls come from the whole dose curve.

Experiments:
[1] = qHTS assay to identify small molecule agonists of the peroxisome proliferator-activated receptor delta (PPARd) signaling pathway - cell viability counter screen (AID 743211; active = well fitted curve in the direction sought with a large enough effect in the repeat runs; an effect the other way counts as inactive or inconclusive; note: % is set by controls: 0 for no effect and ±100 for the full control effect; nearly all actives have a fitted effect of over 55% in size)
Method in brief: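 qHTS cell viability: PPARd-bla HEK293H; 17 h cpd, 37C; CellTiter-Glo, luminescence at 30 min RT.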

[2] = biological target: Peroxisome proliferator-activated receptor delta (Homo sapiens) (UniProt Q03181); assay: qHTS assay to identify small molecule agonists of the peroxisome proliferator-activated receptor delta (PPARd) signaling pathway (AID 743212); note: % is set by controls: 0 for no effect and ±100 for the full control effect
Method in brief: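 GeneBLAzer PPARd UAS-bla HEK293H cells (beta-lactamase reporter under UAS control), plated and rested 5 h at 37 C, then exposed to compounds in DMSO at 37 C; LiveBLAzer B/G FRET substrate added, 2 h room temperature, fluorescence read.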

[3] = biological target: Peroxisome proliferator-activated receptor delta (Homo sapiens) (UniProt Q03181); assay: qHTS assay to identify small molecule antagonists of the peroxisome proliferator-activated receptor delta (PPARd) signaling pathway (AID 743215; active = well fitted inhibition curve with a large enough effect in the signal ratio in the repeat runs, not every such curve was filed as active; the % refers to the signal ratio;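 note: cells stimulated with agonist L165041 at 300 nM final during compound exposure; series mostly up to about 62 µM; % is set by controls: 0 for no effect and ±100 for the full control effect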)
Method in brief: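 PPARd UAS-bla HEK293H cells were pre-incubated 5 h at 37 C, then given test compounds in DMSO plus agonist L165041 (300 nM final). After 17 h at 37 C, beta-lactamase FRET substrate was added; fluorescence read after 2 h at room temperature.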

[4] = qHTS assay to identify small molecule agonists of the farnesoid-X-receptor (FXR) signaling pathway - cell viability counter screen (AID 743218; active = well fitted curve in the direction sought with a large enough effect in the repeat runs; an effect the other way counts as inactive or inconclusive; note: % is set by controls: 0 for no effect and ±100 for the full control effect; nearly all actives have a fitted effect of over 45% in size)
Method in brief: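 FXR-UAS-bla HEK 293T cells, plated 5 h at 37 C, were exposed to compounds for 16 h at 37 C. CellTiter-Glo was then added to the same wells as the bla readout; luminescence read after 30 min at room temperature.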

[5] = biological target: Vitamin D3 receptor (Homo sapiens) (UniProt P11473); assay: qHTS assay to identify small molecule agonists of the vitamin D receptor (VDR) signaling pathway (AID 743222); note: % is set by controls: 0 for no effect and ±100 for the full control effect
Method in brief: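 VDR-bla cells were plated 4 h at 37C/5% CO2, then exposed to compounds in DMSO for 16 h. After LiveBLAzer B/G FRET substrate addition and 2 h at room temperature, beta-lactamase reporter fluorescence was read.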

[6] = biological target: Vitamin D3 receptor (Homo sapiens) (UniProt P11473); assay: qHTS assay to identify small molecule antagonists of the vitamin D receptor (VDR) signaling pathway (AID 743223; active = well fitted inhibition curve with a large enough effect in the signal ratio in the repeat runs, not every such curve was filed as active; the % refers to the signal ratio; note: % is set by controls: 0 for no effect and ±100 for the full control effect)
Method in brief: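 Reporter line VDR-bla; stimulus 1alpha,25-(OH)2 vitamin D3, 3 nM final; compound co-addition, 16 h 37C/5% CO2; LiveBLAzer B/G substrate 2 h RT; fluorescence intensity.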

[7] = qHTS assay to identify small molecule agonists of the vitamin D receptor (VDR) signaling pathway - cell viability counter screen (AID 743224; active = well fitted curve in the direction sought with a large enough effect in the repeat runs; an effect the other way counts as inactive or inconclusive; note: series mostly up to about 63 µM; % is set by controls: 0 for no effect and ±100 for the full control effect; nearly all actives have a fitted effect of over 50% in size)
Method in brief: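 VDR-bla cells were preincubated 4 h at 37C/5% CO2, then exposed to compounds for 16 h. After the 2 h room-temperature bla FRET read, CellTiter-Glo was added to the same wells and luminescence read after 30 min.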

[8] = qHTS assay to identify small molecule antagonists of the vitamin D receptor (VDR) signaling pathway - cell viability counter screen (AID 743225; active = well fitted curve in the direction sought with a large enough effect in the repeat runs; an effect the other way counts as inactive or inconclusive; note: % is set by controls: 0 for no effect and ±100 for the full control effect; nearly all actives have a fitted effect of over 50% in size)
Method in brief: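 Parallel cytotoxicity test: VDR-UAS-bla HEK 293T, 3 nM (final) 1-alpha,25-dihydroxyvitamin D3 with test compound, 16 h, 37C. Endpoint is CellTiter-Glo luminescence in the same wells.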

[9] = qHTS assay to identify small molecule agonists of the NFkB signaling pathway - cell viability counter screen (AID 1159515); note: series mostly up to about 61 µM; % is set by controls: 0 for no effect and ±100 for the full control effect; nearly all actives have a fitted effect of over 55% in size
Method in brief: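 NFkB-bla ME-180 cells, 2,000/well, were plated overnight at 37 C, 5% CO2, then exposed to compounds in DMSO for 5 hr. After the bla FRET read, CellTiter-Glo was added to the same wells; luminescence was read after 30 min at room temperature.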

[10] = qHTS assay to identify small molecule agonists of the endoplasmic reticulum stress response signaling pathway (AID 1159516; active = well fitted activation curve with a large enough effect in the signal ratio in the repeat runs, not every such curve was filed as active; the % refers to the signal ratio; note: % is set by controls: 0 for no effect and ±100 for the full control effect)
Method in brief: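 CellSensor ESRE-bla HeLa cells, carrying a beta-lactamase reporter driven by the ER stress response element, were plated overnight and exposed to compounds for 5 hr at 37 C. Reporter activity was read as FRET substrate fluorescence after 2 hr at room temperature.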

[11] = qHTS assay to identify small molecule agonists of the endoplasmic reticulum stress response signaling pathway - cell viability counter screen (AID 1159517); note: series mostly up to about 61 µM; % is set by controls: 0 for no effect and ±100 for the full control effect; nearly all actives have a fitted effect of over 50% in size
Method in brief: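 Luminescence readout: CellTiter-Glo, 30 min RT, same wells as the ESRE-bla reporter read. HeLa ESRE-bla, 1,500 cells/well, o/n 37 C; cpd 5 hr 37 C/5% CO2.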

[12] = qHTS assay to identify small molecule antagonists of the retinoid-related orphan receptor gamma (ROR-gamma) signaling pathway - cell viability counter screen (AID 1159520; active = well fitted curve in the direction sought with a large enough effect in the repeat runs; an effect the other way counts as inactive or inconclusive; note: % is set by controls: 0 for no effect and ±100 for the full control effect; nearly all actives have a fitted effect of over 50% in size)
Method in brief: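 Tet-on ROR gamma CHO cells (1,000/well) were plated 4 hr, given compounds in DMSO for 2 hr at 37 C, then induced with 1 uM final doxycycline for 16 hr. Viability was read as ATP by CellTiter-Glo luminescence after 30 min.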

[13] = qHTS assay to identify small molecule agonists of the AP-1 signaling pathway - cell viability counter screen (AID 1159525); note: nearly all actives have a fitted effect of over 55% in size
Method in brief: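 ME-180 AP-1-bla, 2500 cells/well, Opti-MEM + 0.5% dialyzed FBS; overnight 37 °C; cpd 15-pt titration, 5 h 37 °C; CellTiter-Glo 30 min RT; luminescence read; normalised to TOAB and DMSO controls.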

[14] = qHTS assay to identify small molecule agonists of the AP-1 signaling pathway (AID 1159526); note: % is set by controls: 0 for no effect and ±100 for the full control effect
[15] = biological target: Retinoic acid receptor RXR-alpha (Homo sapiens) (UniProt P19793); assay: qHTS assay to identify small molecule agonists of the RXR signaling pathway (AID 1159527); note: nearly all actives have a fitted effect of over 35% in size; note: potency is the fitted concentration of half-maximal effect
Method in brief: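 16 hr incubation of compound-treated RXR-alpha-UAS-bla HEK 293T cells (2% charcoal-stripped FBS, 37 C) preceded a 2 hr room-temperature LiveBLAzer FRET substrate step and blue/green fluorescence measurement.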

[16] = qHTS assay to identify small molecule antagonists of the peroxisome proliferator-activated receptor delta (PPARd) signaling pathway - cell viability counter screen (AID 743213; active = well fitted curve in the direction sought with a large enough effect in the repeat runs; an effect the other way counts as inactive or inconclusive)
Method in brief: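 In this counter screen, HEK293H cells carrying a UAS-beta-lactamase reporter are co-treated with test compounds and 300 nM L165041 (final) for 17 h at 37 C; cell viability is quantified by CellTiter-Glo luminescence.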

[17] = biological target: Bile acid receptor (Homo sapiens) (UniProt Q96RI1); assay: qHTS assay to identify small molecule antagonists of the farnesoid-X-receptor (FXR) signaling pathway (AID 743217; active = well fitted inhibition curve with a large enough effect in the signal ratio in the repeat runs, not every such curve was filed as active; the % refers to the signal ratio; note: % is set by controls: 0 for no effect and ±100 for the full control effect)
Method in brief: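 FXR-UAS-bla HEK 293T cells pre-incubated 5 h at 37 °C, then exposed to compounds with chenodeoxycholic acid (50 uM final) for 16 h at 37 °C. Beta-lactamase reporter read by LiveBLAzer B/G FRET substrate fluorescence after 2 h at room temperature.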

[18] = biological target: Bile acid receptor (Homo sapiens) (UniProt Q96RI1); assay: qHTS assay to identify small molecule agonists of the farnesoid-X-receptor (FXR) signaling pathway (AID 743220; active = well fitted activation curve with a large enough effect in the signal ratio in the repeat runs, not every such curve was filed as active; the % refers to the signal ratio; note: % is set by controls: 0 for no effect and ±100 for the full control effect)
Method in brief: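 Beta-lactamase reporter under UAS control in GeneBLAzer FXR HEK 293T cells (5000/well) measured with LiveBLAzer FRET substrate after 2 h at room temperature. Compound exposure lasted 16 h at 37C.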

[19] = biological target: Nuclear receptor ROR-gamma (Homo sapiens) (UniProt P51449); assay: qHTS assay to identify small molecule antagonists of the retinoid-related orphan receptor gamma (ROR-gamma) signaling pathway (AID 1159521; active = well fitted curve in the direction sought with a large enough effect in the repeat runs; an effect the other way counts as inactive or inconclusive)
Method in brief: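 Decreased RORE-driven luciferase luminescence indicates antagonism. Tet-on RORγ CHO cells received compound, then 1 uM final doxycycline 2 h later; signal read after 16 h incubation.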

[20] = qHTS assay to identify small molecule antagonists of the farnesoid-X-receptor (FXR) signaling pathway - cell viability counter screen (AID 743221; active = well fitted cell-killing curve with a large enough effect in the repeat runs, not every such curve was filed as active)
Method in brief: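 After a 5 h settling period, FXR-bla HEK 293T cells receive compound and chenodeoxycholic acid (50 uM final) and incubate 16 h at 37 C; CellTiter-Glo luminescence, read after 30 min at room temperature, reports cell viability.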

Chain of Vitamin D3 receptor (Homo sapiens) (P11473 whole entry, looked up): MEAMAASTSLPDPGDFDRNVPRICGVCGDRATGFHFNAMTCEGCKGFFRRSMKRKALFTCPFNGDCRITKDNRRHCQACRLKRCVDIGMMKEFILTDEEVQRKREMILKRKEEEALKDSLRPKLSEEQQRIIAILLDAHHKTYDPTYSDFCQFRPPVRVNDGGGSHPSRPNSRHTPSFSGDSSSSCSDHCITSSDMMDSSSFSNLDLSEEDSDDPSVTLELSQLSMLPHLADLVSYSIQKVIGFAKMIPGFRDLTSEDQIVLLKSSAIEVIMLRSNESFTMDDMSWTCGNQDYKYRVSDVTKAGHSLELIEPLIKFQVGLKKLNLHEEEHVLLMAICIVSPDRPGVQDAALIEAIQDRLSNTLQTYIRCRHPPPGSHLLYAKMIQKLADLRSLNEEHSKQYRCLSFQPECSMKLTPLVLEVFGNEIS
Chain of Peroxisome proliferator-activated receptor delta (Homo sapiens) (Q03181 whole entry, looked up): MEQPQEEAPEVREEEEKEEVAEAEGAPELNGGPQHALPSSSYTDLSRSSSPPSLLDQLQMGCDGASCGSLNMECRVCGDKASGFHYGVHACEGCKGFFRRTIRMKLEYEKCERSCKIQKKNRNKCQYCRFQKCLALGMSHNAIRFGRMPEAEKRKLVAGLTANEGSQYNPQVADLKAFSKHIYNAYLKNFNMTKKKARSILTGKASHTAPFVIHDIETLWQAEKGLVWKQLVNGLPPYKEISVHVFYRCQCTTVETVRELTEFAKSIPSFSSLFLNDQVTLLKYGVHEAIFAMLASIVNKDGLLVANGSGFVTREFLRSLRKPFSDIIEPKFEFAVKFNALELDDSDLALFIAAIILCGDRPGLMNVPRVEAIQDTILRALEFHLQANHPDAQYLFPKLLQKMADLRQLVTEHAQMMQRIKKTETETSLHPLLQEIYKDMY
Chain of Bile acid receptor (Homo sapiens) (Q96RI1 whole entry, looked up): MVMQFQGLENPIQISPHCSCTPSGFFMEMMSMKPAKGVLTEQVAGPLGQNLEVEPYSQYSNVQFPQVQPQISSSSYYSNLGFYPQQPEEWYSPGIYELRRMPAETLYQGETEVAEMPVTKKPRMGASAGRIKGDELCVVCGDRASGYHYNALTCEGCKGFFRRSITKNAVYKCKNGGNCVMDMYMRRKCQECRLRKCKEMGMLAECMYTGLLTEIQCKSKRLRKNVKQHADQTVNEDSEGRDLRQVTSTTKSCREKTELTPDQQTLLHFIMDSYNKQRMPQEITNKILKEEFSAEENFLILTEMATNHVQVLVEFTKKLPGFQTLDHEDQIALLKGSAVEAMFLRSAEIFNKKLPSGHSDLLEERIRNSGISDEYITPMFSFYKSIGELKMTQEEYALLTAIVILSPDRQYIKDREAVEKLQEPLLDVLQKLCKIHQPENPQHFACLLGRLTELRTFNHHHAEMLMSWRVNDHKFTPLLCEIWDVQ
Chain of Retinoic acid receptor RXR-alpha (Homo sapiens) (P19793 whole entry, looked up): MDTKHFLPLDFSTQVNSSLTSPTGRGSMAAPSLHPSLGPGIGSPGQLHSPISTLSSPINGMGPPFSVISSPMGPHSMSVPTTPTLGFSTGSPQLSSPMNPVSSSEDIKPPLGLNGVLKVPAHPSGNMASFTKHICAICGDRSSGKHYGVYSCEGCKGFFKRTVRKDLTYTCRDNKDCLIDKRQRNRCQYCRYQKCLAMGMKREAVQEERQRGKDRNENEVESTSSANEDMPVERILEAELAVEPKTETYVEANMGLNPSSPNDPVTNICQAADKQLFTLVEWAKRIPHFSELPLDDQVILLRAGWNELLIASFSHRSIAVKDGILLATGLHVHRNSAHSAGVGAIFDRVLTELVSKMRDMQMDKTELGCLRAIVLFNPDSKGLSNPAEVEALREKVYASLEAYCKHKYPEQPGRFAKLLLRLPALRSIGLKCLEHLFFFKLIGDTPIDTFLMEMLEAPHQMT

Cc1cc(C)c(N=Nc2c(O)c(S(=O)(=O)O)cc3cc(S(=O)(=O)O)ccc23)cc1C
inactive: activity change, negative = cytotoxicity [1] -0.611% [at 5.95 µM] | activation [2] 6.93% [at 5.95 µM] | ratio activity, negative = inhibition [3] 0.853% [at 6.26 µM] | viability change, negative = cytotoxic [4] 0.0024% [at 5.95 µM] | activation [5] 0.83% [at 6.01 µM] | activity change, negative = inhibition [6] -3.01% [at 6.95 µM] | activity change, negative = cytotoxicity [7] -8.28% [at 5.95 µM] | viability change, negative = cytotoxic [8] 8.22% [at 6.95 µM] | activity, negative = cytotoxic [9] -2.06% [at 6.95 µM] | activation [10] -3.13% [at 6.95 µM] | activity change, negative = cytotoxicity [11] 9.59% [at 6.95 µM] | activity, negative = cytotoxicity [12] -7.94% [at 8.39 µM] | viability change, negative = cytotoxic [13] -9.8% [at 6.97 µM] | activation [14] 6% [at 6.97 µM] | activation [15] 2.6% [at 6.98 µM]

c1ccc(Cc2ccccc2)cc1
inactive: outcome [16] | outcome [17] | outcome [4] | outcome [18] | outcome [5] | outcome [7] | outcome [8] | outcome [9] | outcome [11] | outcome [12] | Potency [19] | outcome [13] | outcome [14] | Potency [15]

O=S(=O)(O)c1cccc2ccccc12
inactive: outcome [1] | outcome [2] | outcome [16] | outcome [3] | outcome [20] | outcome [7] | outcome [8] | outcome [9] | outcome [11] | outcome [12] | outcome [13] | outcome [14] | Potency [15]

CC[N+](CC)(CC)CCOc1cccc(OCC[N+](CC)(CC)CC)c1OCC[N+](CC)(CC)CC
inactive: outcome [1] | outcome [2] | outcome [16] | outcome [3] | outcome [4] | outcome [20] | outcome [7] | outcome [8] | outcome [9] | outcome [11] | outcome [12] | outcome [13] | outcome [14] | Potency [15]

CC(N)C12CC3CC(CC(C3)C1)C2 (stereo not given)
inactive: outcome [2] | outcome [16] | outcome [3] | outcome [17] | outcome [4] | outcome [18] | outcome [20] | outcome [5] | outcome [7] | outcome [8] | outcome [9] | outcome [11] | outcome [12] | Potency [19] | outcome [13] | outcome [14] | Potency [15]

NO
active: Potency [15] 44.5 µM
inactive: outcome [16] | outcome [4] | outcome [20] | outcome [5] | outcome [6] | outcome [7] | outcome [8] | outcome [9] | outcome [11] | outcome [12] | Potency [19] | outcome [13] | outcome [14]

C=CC(=O)OCCCl
inactive: outcome [16] | outcome [17] | outcome [4] | outcome [18] | outcome [5] | outcome [6] | outcome [7] | outcome [9] | outcome [11] | outcome [12] | Potency [19] | outcome [13] | outcome [14] | Potency [15]

CCCC(C)C(=O)OCC (stereo not given)
inactive: outcome [1] | outcome [2] | outcome [16] | outcome [4] | outcome [5] | outcome [6] | outcome [7] | outcome [9] | outcome [11] | outcome [12] | Potency [19] | outcome [13] | outcome [14] | Potency [15]

CCCCCC(C)N (stereo not given)
inactive: outcome [1] | outcome [2] | outcome [16] | outcome [3] | outcome [4] | outcome [20] | outcome [7] | outcome [8] | outcome [9] | outcome [11] | outcome [12] | Potency [19] | outcome [13] | outcome [14] | Potency [15]

CCCc1ncc(C[n+]2ccccc2C)c(N)n1
inactive: outcome [17] | outcome [4] | outcome [18] | outcome [20] | outcome [5] | outcome [6] | outcome [7] | outcome [8] | outcome [9] | outcome [11] | outcome [12] | Potency [19] | outcome [13] | outcome [14] | Potency [15]

CC1(C)[C@@H]2CC[C@@]1(C)[C@H](O)C2
inactive: outcome [1] | outcome [2] | outcome [16] | outcome [3] | outcome [4] | outcome [20] | outcome [7] | outcome [8] | outcome [9] | outcome [11] | outcome [12] | Potency [19] | outcome [13] | outcome [14] | Potency [15]
